# From ChEMBL document CHEMBL1961873, “Compounds: GSK PKIS; Assays: Nanosyn kinase panel” (2012)
# Columns and labels:
# [1] = target: Tyrosine-protein kinase SYK (Homo sapiens) (UniProt P43405); conditions: at 1 µM
# [2] = target: T1, Tyrosine-protein kinase Tec (Homo sapiens) (UniProt P42680); conditions: at 0.1 µM
# T1 sequence (whole entry): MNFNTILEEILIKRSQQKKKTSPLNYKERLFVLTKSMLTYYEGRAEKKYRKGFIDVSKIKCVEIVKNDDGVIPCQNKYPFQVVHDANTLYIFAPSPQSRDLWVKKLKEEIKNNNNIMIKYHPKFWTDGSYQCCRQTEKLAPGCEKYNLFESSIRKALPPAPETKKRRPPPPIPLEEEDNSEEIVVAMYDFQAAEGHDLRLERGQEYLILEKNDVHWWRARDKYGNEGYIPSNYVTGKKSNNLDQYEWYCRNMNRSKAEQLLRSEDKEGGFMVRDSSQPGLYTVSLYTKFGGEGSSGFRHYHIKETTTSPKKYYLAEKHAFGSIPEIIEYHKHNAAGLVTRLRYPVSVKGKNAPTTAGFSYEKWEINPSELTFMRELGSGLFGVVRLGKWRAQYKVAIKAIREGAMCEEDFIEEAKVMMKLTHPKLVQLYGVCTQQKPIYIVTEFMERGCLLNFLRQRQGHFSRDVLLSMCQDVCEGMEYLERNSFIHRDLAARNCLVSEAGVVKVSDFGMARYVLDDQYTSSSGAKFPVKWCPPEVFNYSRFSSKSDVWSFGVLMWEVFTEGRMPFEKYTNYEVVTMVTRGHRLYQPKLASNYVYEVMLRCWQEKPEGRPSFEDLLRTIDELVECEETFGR
# [3] = target: T1, Tyrosine-protein kinase Tec (Homo sapiens); conditions: at 1 µM
# [4] = target: Angiopoietin-1 receptor (Homo sapiens) (UniProt Q02763); conditions: at 0.1 µM
# [5] = target: Angiopoietin-1 receptor (Homo sapiens) (UniProt Q02763); conditions: at 1 µM
# [6] = target: T2, Non-receptor tyrosine-protein kinase TNK1 (Homo sapiens) (UniProt Q13470); conditions: at 0.1 µM
# T2 sequence (whole entry): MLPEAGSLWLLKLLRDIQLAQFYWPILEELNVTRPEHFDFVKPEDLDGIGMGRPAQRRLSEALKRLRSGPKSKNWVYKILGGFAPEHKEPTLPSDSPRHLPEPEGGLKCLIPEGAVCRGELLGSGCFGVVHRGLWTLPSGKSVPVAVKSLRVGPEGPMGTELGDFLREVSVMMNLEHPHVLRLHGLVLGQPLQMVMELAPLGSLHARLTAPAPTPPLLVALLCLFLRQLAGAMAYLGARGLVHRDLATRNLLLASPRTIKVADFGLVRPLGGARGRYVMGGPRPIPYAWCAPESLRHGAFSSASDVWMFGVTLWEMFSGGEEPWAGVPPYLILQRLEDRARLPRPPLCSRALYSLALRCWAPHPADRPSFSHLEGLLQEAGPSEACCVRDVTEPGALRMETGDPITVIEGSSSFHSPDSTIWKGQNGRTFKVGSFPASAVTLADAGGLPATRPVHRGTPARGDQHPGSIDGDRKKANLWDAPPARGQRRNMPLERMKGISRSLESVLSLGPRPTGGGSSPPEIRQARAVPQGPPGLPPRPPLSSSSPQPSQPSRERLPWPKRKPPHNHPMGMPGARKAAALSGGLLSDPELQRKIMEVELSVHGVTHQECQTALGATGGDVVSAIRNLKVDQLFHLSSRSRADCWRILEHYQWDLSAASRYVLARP
# [7] = target: T2, Non-receptor tyrosine-protein kinase TNK1 (Homo sapiens); conditions: at 1 µM
# [8] = target: Activated CDC42 kinase 1 (Homo sapiens) (UniProt Q07912); conditions: at 0.1 µM
# [9] = target: Activated CDC42 kinase 1 (Homo sapiens) (UniProt Q07912); conditions: at 1 µM
# [10] = target: High affinity nerve growth factor receptor (Homo sapiens) (UniProt P04629); conditions: at 0.1 µM
# [11] = target: High affinity nerve growth factor receptor (Homo sapiens) (UniProt P04629); conditions: at 1 µM
# [12] = target: BDNF/NT-3 growth factors receptor (Homo sapiens) (UniProt Q16620); conditions: at 0.1 µM
# [13] = target: BDNF/NT-3 growth factors receptor (Homo sapiens) (UniProt Q16620); conditions: at 1 µM
# [14] = target: NT-3 growth factor receptor (Homo sapiens) (UniProt Q16288); conditions: at 0.1 µM
# [15] = target: NT-3 growth factor receptor (Homo sapiens) (UniProt Q16288); conditions: at 1 µM
# [16] = target: T3, Tyrosine-protein kinase TXK (Homo sapiens) (UniProt P42681); conditions: at 0.1 µM
# T3 sequence (whole entry): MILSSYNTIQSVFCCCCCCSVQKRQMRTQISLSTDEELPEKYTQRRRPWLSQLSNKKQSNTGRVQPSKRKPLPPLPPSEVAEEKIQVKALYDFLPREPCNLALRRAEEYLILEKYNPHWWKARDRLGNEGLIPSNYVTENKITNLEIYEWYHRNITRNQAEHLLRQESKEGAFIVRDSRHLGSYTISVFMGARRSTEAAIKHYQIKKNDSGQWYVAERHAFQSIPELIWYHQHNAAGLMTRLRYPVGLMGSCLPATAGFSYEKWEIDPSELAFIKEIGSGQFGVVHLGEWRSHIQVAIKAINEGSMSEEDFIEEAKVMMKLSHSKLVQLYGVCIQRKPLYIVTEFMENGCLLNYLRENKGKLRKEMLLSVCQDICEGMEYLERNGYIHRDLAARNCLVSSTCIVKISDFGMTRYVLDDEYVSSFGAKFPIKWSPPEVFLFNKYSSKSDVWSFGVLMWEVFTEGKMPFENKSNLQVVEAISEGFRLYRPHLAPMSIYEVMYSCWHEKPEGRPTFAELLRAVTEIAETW
# [17] = target: T3, Tyrosine-protein kinase TXK (Homo sapiens); conditions: at 1 µM
# [18] = target: Non-receptor tyrosine-protein kinase TYK2 (Homo sapiens) (UniProt P29597); conditions: at 0.1 µM;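 also: each value is a mean of the inhibition readings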
# [19] = target: T4, Dual specificity protein kinase TTK (Homo sapiens) (UniProt P33981); conditions: at 1 µM;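 also: reported figures are mean TTK inhibition at 1 µM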
# T4 sequence (whole entry): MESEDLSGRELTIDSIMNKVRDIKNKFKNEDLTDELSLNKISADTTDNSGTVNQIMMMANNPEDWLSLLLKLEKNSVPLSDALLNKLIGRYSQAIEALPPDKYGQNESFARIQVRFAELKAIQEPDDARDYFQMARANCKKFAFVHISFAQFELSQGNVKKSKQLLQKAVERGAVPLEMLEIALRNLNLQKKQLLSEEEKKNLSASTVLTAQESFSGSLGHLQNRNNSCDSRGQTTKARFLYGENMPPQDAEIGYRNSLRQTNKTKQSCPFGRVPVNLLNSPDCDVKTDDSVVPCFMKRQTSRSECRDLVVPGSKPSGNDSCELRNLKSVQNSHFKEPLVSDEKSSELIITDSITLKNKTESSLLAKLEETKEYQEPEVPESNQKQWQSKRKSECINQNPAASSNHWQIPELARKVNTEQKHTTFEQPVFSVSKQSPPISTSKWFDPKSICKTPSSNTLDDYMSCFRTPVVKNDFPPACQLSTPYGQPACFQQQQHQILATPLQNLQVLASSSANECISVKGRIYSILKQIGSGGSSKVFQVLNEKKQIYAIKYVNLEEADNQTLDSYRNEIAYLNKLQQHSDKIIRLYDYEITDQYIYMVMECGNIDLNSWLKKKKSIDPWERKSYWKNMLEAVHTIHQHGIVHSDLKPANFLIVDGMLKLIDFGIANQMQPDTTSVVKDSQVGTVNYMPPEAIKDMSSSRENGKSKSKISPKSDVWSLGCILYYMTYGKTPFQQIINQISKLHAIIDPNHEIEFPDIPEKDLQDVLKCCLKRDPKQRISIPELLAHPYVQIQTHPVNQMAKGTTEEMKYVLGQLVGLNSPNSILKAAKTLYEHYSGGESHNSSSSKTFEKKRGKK
# [20] = target: T5, Aurora kinase A (Homo sapiens) (UniProt O14965); conditions: at 0.1 µM;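 also: each reported value is a mean percent inhibition of Aurora-A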
# T5 sequence (whole entry): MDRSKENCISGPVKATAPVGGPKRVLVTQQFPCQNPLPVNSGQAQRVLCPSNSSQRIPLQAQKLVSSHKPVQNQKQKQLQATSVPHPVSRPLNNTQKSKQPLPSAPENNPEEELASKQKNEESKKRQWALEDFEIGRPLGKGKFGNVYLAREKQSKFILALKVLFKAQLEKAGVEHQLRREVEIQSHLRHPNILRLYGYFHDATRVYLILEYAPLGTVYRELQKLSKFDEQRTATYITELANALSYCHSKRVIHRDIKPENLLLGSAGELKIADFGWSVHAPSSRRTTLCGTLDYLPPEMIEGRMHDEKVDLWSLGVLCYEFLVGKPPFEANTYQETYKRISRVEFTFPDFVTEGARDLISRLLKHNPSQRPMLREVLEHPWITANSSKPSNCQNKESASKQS
# Chain of BDNF/NT-3 growth factors receptor (Homo sapiens) (Q16620 32-822 limits assumed): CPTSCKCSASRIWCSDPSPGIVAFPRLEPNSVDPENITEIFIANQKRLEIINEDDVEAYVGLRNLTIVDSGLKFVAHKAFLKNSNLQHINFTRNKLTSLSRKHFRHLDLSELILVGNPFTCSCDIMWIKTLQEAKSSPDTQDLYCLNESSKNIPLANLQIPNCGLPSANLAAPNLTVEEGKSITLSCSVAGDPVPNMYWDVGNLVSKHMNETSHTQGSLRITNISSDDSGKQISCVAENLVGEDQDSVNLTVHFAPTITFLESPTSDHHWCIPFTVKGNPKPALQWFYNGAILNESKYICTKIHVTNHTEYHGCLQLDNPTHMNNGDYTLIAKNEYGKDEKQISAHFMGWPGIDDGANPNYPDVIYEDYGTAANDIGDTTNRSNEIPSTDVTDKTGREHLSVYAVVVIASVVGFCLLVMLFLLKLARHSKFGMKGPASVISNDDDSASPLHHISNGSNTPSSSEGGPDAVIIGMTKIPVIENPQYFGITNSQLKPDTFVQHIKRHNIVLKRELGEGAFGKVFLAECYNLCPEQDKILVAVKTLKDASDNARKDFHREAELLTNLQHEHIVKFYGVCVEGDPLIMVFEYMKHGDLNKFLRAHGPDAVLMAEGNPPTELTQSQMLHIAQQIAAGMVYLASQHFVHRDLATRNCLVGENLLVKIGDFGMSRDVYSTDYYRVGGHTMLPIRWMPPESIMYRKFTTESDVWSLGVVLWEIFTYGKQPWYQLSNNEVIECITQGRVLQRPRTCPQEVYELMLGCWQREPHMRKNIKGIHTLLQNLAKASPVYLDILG
# Chain of NT-3 growth factor receptor (Homo sapiens) (Q16288 32-839 limits assumed): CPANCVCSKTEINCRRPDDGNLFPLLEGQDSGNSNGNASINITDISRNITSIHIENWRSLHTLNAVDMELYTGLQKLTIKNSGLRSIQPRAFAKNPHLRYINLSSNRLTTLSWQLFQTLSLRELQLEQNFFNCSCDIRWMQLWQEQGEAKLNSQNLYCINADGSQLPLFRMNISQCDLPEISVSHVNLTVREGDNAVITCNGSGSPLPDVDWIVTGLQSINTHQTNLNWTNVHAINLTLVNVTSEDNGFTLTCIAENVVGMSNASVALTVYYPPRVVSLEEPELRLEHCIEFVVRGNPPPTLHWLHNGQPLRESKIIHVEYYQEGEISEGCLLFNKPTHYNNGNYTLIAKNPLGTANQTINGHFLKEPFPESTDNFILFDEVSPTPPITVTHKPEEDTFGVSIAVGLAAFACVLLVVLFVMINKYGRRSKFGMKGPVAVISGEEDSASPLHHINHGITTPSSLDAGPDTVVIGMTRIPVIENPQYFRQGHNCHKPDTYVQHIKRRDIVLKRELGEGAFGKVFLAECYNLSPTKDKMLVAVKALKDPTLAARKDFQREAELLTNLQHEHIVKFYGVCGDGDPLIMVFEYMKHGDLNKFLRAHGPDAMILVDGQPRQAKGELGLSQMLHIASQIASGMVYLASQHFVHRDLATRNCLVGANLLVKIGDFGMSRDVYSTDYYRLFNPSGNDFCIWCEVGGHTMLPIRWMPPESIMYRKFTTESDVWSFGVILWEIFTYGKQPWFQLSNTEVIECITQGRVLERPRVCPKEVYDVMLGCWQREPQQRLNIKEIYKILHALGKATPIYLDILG
# Chain of Angiopoietin-1 receptor (Homo sapiens) (Q02763 whole entry): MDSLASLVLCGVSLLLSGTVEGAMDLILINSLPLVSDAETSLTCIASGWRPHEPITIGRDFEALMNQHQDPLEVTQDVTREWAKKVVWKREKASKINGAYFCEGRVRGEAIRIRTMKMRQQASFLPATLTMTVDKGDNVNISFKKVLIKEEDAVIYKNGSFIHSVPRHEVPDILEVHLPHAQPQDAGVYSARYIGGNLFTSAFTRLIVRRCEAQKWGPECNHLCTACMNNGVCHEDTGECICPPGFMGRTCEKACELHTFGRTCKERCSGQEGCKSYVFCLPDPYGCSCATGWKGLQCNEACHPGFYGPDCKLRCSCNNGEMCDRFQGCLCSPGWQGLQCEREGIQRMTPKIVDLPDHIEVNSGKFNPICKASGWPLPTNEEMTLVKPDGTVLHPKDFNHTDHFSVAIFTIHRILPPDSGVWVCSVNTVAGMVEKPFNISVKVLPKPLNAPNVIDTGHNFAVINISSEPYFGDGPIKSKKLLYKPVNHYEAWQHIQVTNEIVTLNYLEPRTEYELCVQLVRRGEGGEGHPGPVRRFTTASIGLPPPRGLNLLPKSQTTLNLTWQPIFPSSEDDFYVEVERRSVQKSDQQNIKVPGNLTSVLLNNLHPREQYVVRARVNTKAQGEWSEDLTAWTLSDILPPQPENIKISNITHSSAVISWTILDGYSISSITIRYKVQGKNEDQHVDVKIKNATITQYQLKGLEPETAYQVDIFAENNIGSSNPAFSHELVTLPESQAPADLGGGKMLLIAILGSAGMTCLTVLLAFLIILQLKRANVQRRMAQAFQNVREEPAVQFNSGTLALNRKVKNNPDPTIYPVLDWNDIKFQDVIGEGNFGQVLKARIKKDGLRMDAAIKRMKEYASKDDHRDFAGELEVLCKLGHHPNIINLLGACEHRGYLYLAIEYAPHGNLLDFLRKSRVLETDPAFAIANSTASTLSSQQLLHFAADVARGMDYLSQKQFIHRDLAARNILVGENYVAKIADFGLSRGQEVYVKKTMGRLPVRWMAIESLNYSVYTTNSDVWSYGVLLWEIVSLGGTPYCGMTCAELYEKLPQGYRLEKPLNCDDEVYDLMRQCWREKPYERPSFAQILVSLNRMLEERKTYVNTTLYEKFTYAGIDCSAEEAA
# Chain of Non-receptor tyrosine-protein kinase TYK2 (Homo sapiens) (P29597 whole entry): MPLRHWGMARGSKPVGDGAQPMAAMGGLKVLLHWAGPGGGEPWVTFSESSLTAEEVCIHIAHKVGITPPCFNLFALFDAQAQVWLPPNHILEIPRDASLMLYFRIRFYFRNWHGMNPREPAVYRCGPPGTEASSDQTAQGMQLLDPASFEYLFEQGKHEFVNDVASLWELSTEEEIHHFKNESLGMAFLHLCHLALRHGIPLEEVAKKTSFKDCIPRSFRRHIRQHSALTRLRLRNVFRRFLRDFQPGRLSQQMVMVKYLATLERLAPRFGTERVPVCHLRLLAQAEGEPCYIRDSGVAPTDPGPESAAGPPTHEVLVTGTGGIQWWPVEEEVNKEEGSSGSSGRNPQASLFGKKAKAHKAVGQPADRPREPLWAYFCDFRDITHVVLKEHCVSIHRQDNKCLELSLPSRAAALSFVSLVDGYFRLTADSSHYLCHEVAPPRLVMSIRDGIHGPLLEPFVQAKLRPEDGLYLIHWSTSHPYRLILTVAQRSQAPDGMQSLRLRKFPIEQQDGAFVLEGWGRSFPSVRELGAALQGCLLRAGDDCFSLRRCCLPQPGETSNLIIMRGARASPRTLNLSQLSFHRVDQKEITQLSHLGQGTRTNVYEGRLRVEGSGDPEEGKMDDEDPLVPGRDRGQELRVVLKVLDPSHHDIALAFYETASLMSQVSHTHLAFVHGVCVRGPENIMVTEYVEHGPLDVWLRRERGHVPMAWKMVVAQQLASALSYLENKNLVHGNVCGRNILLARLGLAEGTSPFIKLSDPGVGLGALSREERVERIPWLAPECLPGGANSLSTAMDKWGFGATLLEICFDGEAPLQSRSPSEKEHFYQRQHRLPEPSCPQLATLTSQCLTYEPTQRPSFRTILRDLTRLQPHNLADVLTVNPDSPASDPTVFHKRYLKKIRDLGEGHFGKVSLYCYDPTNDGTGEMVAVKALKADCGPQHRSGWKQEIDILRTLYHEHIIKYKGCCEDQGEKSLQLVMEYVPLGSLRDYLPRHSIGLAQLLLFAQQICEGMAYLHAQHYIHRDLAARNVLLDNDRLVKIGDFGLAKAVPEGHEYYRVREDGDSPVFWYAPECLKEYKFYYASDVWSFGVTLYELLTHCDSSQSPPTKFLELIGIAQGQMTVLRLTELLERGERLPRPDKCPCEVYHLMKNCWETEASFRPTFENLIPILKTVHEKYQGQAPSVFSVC
# Chain of Activated CDC42 kinase 1 (Homo sapiens) (Q07912 whole entry, looked up): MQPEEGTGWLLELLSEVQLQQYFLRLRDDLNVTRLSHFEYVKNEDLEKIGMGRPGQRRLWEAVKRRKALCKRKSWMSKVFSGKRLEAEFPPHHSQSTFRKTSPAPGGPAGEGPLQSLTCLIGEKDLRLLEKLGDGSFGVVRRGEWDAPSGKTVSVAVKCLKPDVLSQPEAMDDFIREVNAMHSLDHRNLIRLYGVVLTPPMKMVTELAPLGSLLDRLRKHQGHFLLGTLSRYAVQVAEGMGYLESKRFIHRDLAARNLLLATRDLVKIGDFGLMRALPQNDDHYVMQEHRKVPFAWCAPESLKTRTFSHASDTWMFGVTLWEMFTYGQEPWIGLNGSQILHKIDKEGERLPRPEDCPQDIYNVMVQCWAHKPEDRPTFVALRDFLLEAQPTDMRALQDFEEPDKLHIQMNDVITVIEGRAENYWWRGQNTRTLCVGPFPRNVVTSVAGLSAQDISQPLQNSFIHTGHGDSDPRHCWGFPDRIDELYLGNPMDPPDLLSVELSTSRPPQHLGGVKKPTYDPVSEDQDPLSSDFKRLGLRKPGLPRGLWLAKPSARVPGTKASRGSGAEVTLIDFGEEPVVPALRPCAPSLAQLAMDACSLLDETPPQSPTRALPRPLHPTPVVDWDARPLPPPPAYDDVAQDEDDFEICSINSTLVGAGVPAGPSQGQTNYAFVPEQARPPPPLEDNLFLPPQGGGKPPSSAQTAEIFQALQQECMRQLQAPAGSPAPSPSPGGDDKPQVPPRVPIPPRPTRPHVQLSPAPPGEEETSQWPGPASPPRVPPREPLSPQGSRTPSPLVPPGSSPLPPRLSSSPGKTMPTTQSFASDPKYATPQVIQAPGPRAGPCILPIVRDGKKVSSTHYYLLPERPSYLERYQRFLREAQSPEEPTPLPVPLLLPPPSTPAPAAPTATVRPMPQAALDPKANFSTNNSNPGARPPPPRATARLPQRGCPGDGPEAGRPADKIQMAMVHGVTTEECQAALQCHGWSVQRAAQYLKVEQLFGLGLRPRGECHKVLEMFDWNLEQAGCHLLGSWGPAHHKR
Compound,inhibition [1] [%],inhibition [2] [%],inhibition [3] [%],inhibition [4] [%],inhibition [5] [%],inhibition [6] [%],inhibition [7] [%],inhibition [8] [%],inhibition [9] [%],inhibition [10] [%],inhibition [11] [%],inhibition [12] [%],inhibition [13] [%],inhibition [14] [%],inhibition [15] [%],inhibition [16] [%],inhibition [17] [%],inhibition [18] [%],inhibition [19] [%],inhibition [20] [%]
Cc1nc(-c2ccccc2)n2nc(NCCCN3CCOCC3)ncc12,3.52,2.69,3.32,4.19,5.74,1.98,2.53,0.58,1.15,0.31,5.06,1.8,3.5,2.73,2.25,4.46,3.59,-3.48,5.84,3.52
COC(=O)c1cncc(/C=C/c2c(C)cc(O)cc2C)c1,-1.42,6.12,20.5,1,1.3,4.05,20,1.2,5.39,2.21,0.47,2.4,4.35,2,6.12,4.44,22.5,-4.1,1.18,2.33
COc1cc(Nc2nccc(-c3cnn4ncccc34)n2)cc(OC)c1,61.2,9.2,42.9,7.05,39.6,26.8,64.4,3.06,35.6,0.98,26.7,5.6,39.5,9.63,45.6,5.79,31.4,4.29,15.4,20.9
Cc1ccc(O)cc1Nc1ccnc2ccc(S(C)(=O)=O)cc12,-3.99,77.9,82.7,27.1,70.5,4.13,13.7,9.97,54.8,2.69,2.38,3.22,5.52,6.41,7.31,81,83.8,-1.89,10,1.96
Nc1nccc(-c2c(-c3ccc(F)cc3)ncn2CCCN2CCOCC2)n1,-0.03,3.86,3.98,8.3,8.42,1.92,5.56,0.21,1.33,-0.29,2.15,1.18,6.6,0.23,4.59,3,3.47,-3.95,6.61,3.86
[O-][S+]1CCN(Cc2ccc(-c3ccc4ncnc(Nc5ccc(OCc6ccccc6)c(Cl)c5)c4c3)o2)CC1,0,-0.94,1.06,0.37,1.08,-0.33,9.61,0.09,-0.42,1.88,3.75,1.6,2.14,0.66,0.36,0.16,2.65,-1.17,8.12,1.75
